Compounds with a hit are over-represented: about 2.3% of the library has one in this group of screens.
GLP-1R agonist: GLP-1 receptor (human) agonism; P43220; HEK293 GLP-1R CRE-luciferase, luminescence, 4-6 h; cells express a hypersensitive GLP-1R form; Potency, µM (doses to about 45.6 µM), for inactives: at the highest dose activation, usual class: activators; 380,000 tested, 0.007% active; AID 624172; note: % of control where 0% means no effect
Target sequence (P43220 whole entry, looked up): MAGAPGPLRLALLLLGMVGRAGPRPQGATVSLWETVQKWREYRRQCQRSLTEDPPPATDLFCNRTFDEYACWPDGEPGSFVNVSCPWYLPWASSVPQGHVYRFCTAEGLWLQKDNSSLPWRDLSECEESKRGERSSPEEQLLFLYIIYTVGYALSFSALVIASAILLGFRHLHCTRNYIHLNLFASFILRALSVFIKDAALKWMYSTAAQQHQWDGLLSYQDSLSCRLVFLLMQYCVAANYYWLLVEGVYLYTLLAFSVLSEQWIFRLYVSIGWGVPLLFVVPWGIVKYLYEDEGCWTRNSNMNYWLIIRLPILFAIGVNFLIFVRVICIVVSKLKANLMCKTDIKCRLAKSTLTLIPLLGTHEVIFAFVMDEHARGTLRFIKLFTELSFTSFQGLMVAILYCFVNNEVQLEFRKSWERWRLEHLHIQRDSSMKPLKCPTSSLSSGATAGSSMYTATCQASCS
GLP1R inv ag: inverse agonists of human GLP-1 receptor; HEK293 GLP-1R CRE-luciferase, luminescence, 24 h; GLP-1R form is constitutively active; Potency, µM (titrated, usually from 38.3 µM), inactives show top-dose activity change, negative = inhibition, actives largely listed as inhibitors; 410,000 tested, 1.6% active; AID 624417; note: % is set by controls: 0 for no effect and ±100 for the full control effect; nearly all actives have a fitted effect of over 55% in size
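qHTS in 1536-well format: reporter HEK293 cells expressing constitutive GLP-1R activity in DMEM + 10% Nu serum, 24 hr with compounds at 37 deg C, luminescence read after 12 min with detection reagent.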
PTHR1 agonist: PTHR1 (human) receptor agonism; Q03431; HEK293 GP2 PTHR1 cells, GloSensor cAMP luminescence, 1 h; 410,000 tested, 0.075% active; Potency, µM (series often up to 115 µM), inactives show at the top dose activation, most hits filed as activators; note: nearly all actives have a fitted effect of over 55% in size
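HEK-293-derived GP2 cells expressing PTHR1 and a GloSensor cAMP reporter, 3,000/well, plated overnight, given luciferin plus IBMX (each 0.5 mM as added) for 1 h at 37 °C, then compound for 1 h at 37 °C. Luminescence was read after 15 min at room temperature.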
GLS inhibitor: glutaminase GLS (human) inhibition | O94925 | GLS enzymatic activity, qHTS titration | Potency, µM (series often up to 45.5 µM), inactives show at the top dose activity change, negative = inhibition, actives largely listed as inhibitors | 410,000 tested, 0.21% active | AID 624170; note: % is set by controls: 0 for no effect and ±100 for the full control effect
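Enzyme dispensed in phosphate buffer (45 mM, pH 8.2, 0.02% Tween-20), compounds pinned in, then 1 mM L-glutamine solution and the glutamate oxidase–HRP–Amplex Red mix added; fluorescence read immediately and again after 30 min at room temperature.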
GRP78 ERSR act: induces the endoplasmic reticulum stress response in human glioma cells; U87-MG GRP78 promoter luciferase reporter, 16 h; Potency, µM, inactives show at the top dose activation, usual class: activators; 420,000 tested, 0.02% active; note: series mostly up to about 76 µM; % of control where 0% means no effect; nearly all actives have a fitted effect of over 35% in size
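Stably transfected U87-MG human glioma cells carrying a GRP78-based luminescent sensor were seeded at 1000 cells/well, pin-dosed with compounds and incubated 16 h. Luciferase reagent was then added, and end-point luminescence was read after 10 min at room temperature.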
ALOX12 inh: inhibitors of human 12S-lipoxygenase ALOX12; P18054; purified 12hLO, xylenol orange hydroperoxide absorbance; Potency, µM (series often up to 108 µM), for the others: at the top dose activity change, negative = inhibition, hits mostly inhibitors; 580,000 tested, 1.1% active; note: % is set by controls: 0 for no effect and ±100 for the full control effect
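Hydroperoxide product was detected by ferrous iron/xylenol orange as the 573 to 405 nm absorbance ratio. Arachidonic acid at 40 uM (final) was turned over for 30 min at room temperature by 150 nM human 12hLO, pH 7.0 Hepes buffer, after 15 min compound preincubation.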
Active calls of the source: *; i = inactive; ? = inconclusive; / = not tested or not shown; [ ] = remark or other dose. Calls come from the whole dose curve; as a rule, active = well fitted curve in the direction sought with a large enough effect; inconclusive = small, poorly fitted or top-dose-only effect, or another doubt; inactive = no such curve, though single readings can be large; an effect the other way counts as inactive or inconclusive. Potency is the fitted concentration of half-maximal effect.

SMILES	GLP-1R agonist	GLP1R inv ag	PTHR1 agonist	GLS inhibitor	GRP78 ERSR act	ALOX12 inh
CCOC(=O)COc1ccc(Br)cc1/C=C/c1[nH]c(=O)[nH]c(=O)c1[N+](=O)[O-]	-6%	10µM*	-19%	0%	?	-28%
CN(CC(=O)NC(C)(C)C)C(=O)c1ccc2ccccc2n1	/	/	/	/	/	46%
COc1ccccc1/C=C1\SC(=S)N(NS(=O)(=O)c2ccc(C)cc2)C1=O	-6%	?	i	11%	-1%	35µM*
Cc1ccc(CNC(=O)c2ccc(Cl)c(S(=O)(=O)N3CCCCC3)c2)cc1	2%	10µM*	-37%	4%	-6%	-4%
C=CCN1CCN(C(=O)CCC[C@H]2NC[C@@H]3C[C@H]2CN(Cc2ccccc2)C3)CC1	/	/	/	/	/	5.6µM*
CCn1ccc(C(=O)N2CCCC(c3ccccc3)(c3ccccc3)C2)cc1=O	/	/	/	/	/	5%
COc1ccccc1N1CCN([C@@H]2[C@H](O)[C@H](CO)O[C@@H]2CNC(C)C)CC1	/	/	/	/	/	20µM*
Cc1cc2cc(NS(=O)(=O)c3ccccc3F)ccc2[nH]1	/	/	/	/	/	-4%
CN1CCC(NC(=O)c2ccc3c(c2)n(Cc2ccc(F)cc2)c(=O)c2ccnn23)CC1	/	/	/	/	/	20µM*
Cc1ccc(-n2nc3c(=O)n(CC(=O)NCCCc4ccccc4)nc(C)c3c2C)cc1	2%	?	i	-1%	-1%	4%
NC(=S)Cc1ccc(Cl)cc1Cl	-1%	-19%	-2%	4%	-5%	-141%
Cc1ccc2cc3cc(C(=O)NC4CCCCC4)sc3nc2c1	/	/	/	/	/	36%
CN(C)c1cccc(C(=O)NC2CCN(c3cc(-c4ccccc4)[nH]n3)C2)c1 (configuration not stated)	/	/	/	/	/	16%
O=C(Nc1ccc(Nc2ccccc2)cc1)c1ccc(Cl)cc1	6%	?	-40%	0%	5%	?
CCOC(=O)C1CCN(Cc2cc(=O)oc3ccc(C)cc23)CC1	/	/	/	/	/	6%
Cc1ccc(C)c(N2CCN(S(=O)(=O)c3ccc(-c4cnc(C5CC5)o4)cc3)CC2)c1	/	?	i	1%	0%	-17%
CC1(CCCCc2ccccc2)COc2ccc(C(=O)NCCN3CCOCC3)cc2N1 (configuration not stated)	/	/	/	/	/	100µM*
CCN(CC)c1ccc(C(=O)Nc2cccc(F)c2)cc1	25%	5.6µM*	-14%[57.5 µM]	1%	-6%	-15%
Oc1ccc(NCc2cccs2)cc1	22%	150%	i	11µM*	?	?
Cc1nn(-c2cccc(Br)c2)c(C)c1[C@@H]1C=C[C@@H](NCc2cccc(C#N)c2)C1	/	/	/	/	/	7%
CCC1CCC(C(=O)Nc2ccc3ccccc3c2)CC1 (configuration not stated)	/	/	/	/	/	47%
COc1ccc(OCc2cc(C(=O)NCCc3nc(C)c(C)s3)no2)c(Cl)c1	/	/	/	/	/	8%
COc1ccc(C(C)(O)c2nc(-c3cncnc3)cs2)cc1 (configuration not stated)	6%	3%	-18%	-10%	-3%	-11%
CC1CCCCC1NC(=O)CCC1CCCO1 (configuration not stated)	/	/	/	/	/	12%
Cc1nn2c(c1-c1ccccc1[S+](C)(=O)[O-])N(Cc1ccc(C(=O)O)s1)CCC2	/	/	/	/	/	32µM*
SMILES	GLP-1R agonist	GLP1R inv ag	PTHR1 agonist	GLS inhibitor	GRP78 ERSR act	ALOX12 inh
CCOC(=O)c1cc(-c2ccc(C)cc2)n(CCC(=O)Nc2ccc(C(C)C)cc2)c1C	0%	2.5µM*	-14%	3%	-3%	-12%
CSc1ccc(NC(=O)CC2C=CCC2)cc1 (configuration not stated)	/	/	/	/	/	-4%
C1=CC2=NC34CCCCC3CC3=C(CCCC3)N4C2=CC1=NC1CCCCC1 (configuration not stated)	-6%	10µM*	-4%	-6%	-17%	/
Cc1cccc(CN2C(=O)N/C(=C/c3cc(C)n(-c4cc(C)ccn4)c3C)C2=O)c1	-8%	10µM*	-22%[57.5 µM]	10%	-2%	/
c1ccc(C[C@H]2CNCCN2CCc2cccc3ccccc23)cc1	6%	11µM*	-16%	5%	-4%	?
CCOc1ccccc1Nc1cc(C)nc2nc(C)nn12	6%	63%	-25%	6%	1%	5.6µM*
CCCCNC(=S)Nc1ccc(F)cc1	7%	-6%	0%	3%	-1%	0%
Cc1cc(/C=N/NC(N)=S)c(C)n1-c1cccc(Cl)c1	8%	?	-12%	-4%	0%	40µM*
COc1ccc(NC(=O)CN2CCN(CC(=O)Nc3ccccc3Cl)CC2)cc1Cl	23%	?	-23%	22%	0%	0%
CCn1nc(NC(=O)C(C)(C)C)c2cc3cccc(C)c3nc21	6%	10µM*	i	-2%	1%	-13%
COc1cccc(-n2cnnc2SC(C)C(=O)Nc2ccc(N3CCOCC3)cc2)c1 (configuration not stated)	/	/	/	/	/	-28%
CC(C)/C=C(/C(=O)c1ccc(Cl)cc1Cl)n1cncn1	-2%	?	-45%	7%	?	?
O=C(Cn1nc(-c2ccc(Br)cc2)ccc1=O)NCc1ccc2c(c1)OCO2	/	/	/	/	/	-21%
COCCn1c(SCc2ccc(OC)c(F)c2)nnc1-c1cccc(C)c1	/	/	/	/	/	-78%
O=C(Nc1ccc(F)cc1F)NC1CCN(Cc2c(F)cccc2Cl)CC1	10%	8.9µM*	-12%	0%	1%	53%
CCCN(CCC)c1ncnc2c1cnn2-c1ccc(OC)cc1	11%	10µM*	-33%	-6%	-3%	-10%
COc1cc(NC(=O)c2ccc3c(c2)N(C)C2CCCCN2C3=O)cc(OC)c1OC (configuration not stated)	/	/	/	/	/	29%
CCN1CCSc2ccc(C(=O)NCc3cccc(Br)c3)cc21	18%	10µM*	-3%	14%	0%	-3%[57.4 µM]
O=C(Nc1ccc2c(c1)OCCCO2)c1ccccc1SCc1cccs1	/	/	/	/	/	16µM*
COC(=O)[C@@]1(Sc2ccc(C)cc2)CC(=O)N(c2ccccc2)[C@@H]1c1ccccc1	-8%	?	-48%	-7%	/	?
Clc1ccc(-c2cn3nc4c(nc3n2)CCCC4)cc1	-19%	6.3µM*	-16%	13%	-9%	-22%
